Results from PubChem BioAssay.
For some assays here: Results with a measured potency or affinity are listed apart. Calls of active or inactive are those of the source. Unless noted, the rule behind the calls is not given here.

Columns and labels:
[1] = antimalarial activity against Dd2 strain (AID 2302;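 active = growth inhibition above 50% at the single 2 µM test dose, taken to imply half-maximal potency below 2 µM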;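 note: 0% = DMSO untreated growth and 100% = chloroquine plus artemisinin killed control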); settings: P. falciparum Dd2 in RBCs, LDH growth readout, 72 h; at 2 µM; active compounds read high
[2] = HepG2 cytotoxicity, primary screen, cytotoxicity control for P. falciparum antimalarial project, cell-based, ATP luminescence (AID 2303;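 active = inhibition above 50%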;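 note: 0% = DMSO wells and 100% = digitonin-killed cells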); settings: HepG2 viability, 24-48 h, at 10 µM, active compounds read high
[3] = biological target: L-lactate dehydrogenase (Plasmodium falciparum (isolate CDC / Honduras)) (UniProt Q27743); test: PfLDH activity inhibition – cell lysate, 3D7 strain, counter-screen for P. falciparum growth inhibition project (AID 2304);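 note: 0% = vehicle and 100% = reference inhibitor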; settings: P. falciparum 3D7 crude extract, LDH APAD/NBT absorbance; at 2 µM; active compounds read high
[4] = inhibition of 3D7 malaria parasite growth – strain 3D7 (AID 2306);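 note: 0% = DMSO wells and 100% = chloroquine plus artemisinin control wells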; settings: P. falciparum 3D7 erythrocytic growth, LDH absorbance, 72 h; at 2 µM; active compounds read high
[5] = biological target: Calcium-dependent protein kinase 1 (Plasmodium falciparum (isolate 3D7)) (UniProt P62344); test: PfCDPK1 kinase inhibitors, biochemical, TCAMS library (AID 1159585; cut-off not given, nearly all actives have IC50 up to about 0.98 µM;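 note: inhibitors leave more ATP so luminescence rises with inhibition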); settings: recombinant PfCDPK1, Kinase-Glo ATP depletion luminescence
[6] = biological target: Plasmodium falciparum protein kinase 6 (PK6, PF3D7_1337100) (UniProt Q8IDW1); test: PfPK6 kinase inhibitors, biochemical, TCAMS library (AID 1159586); settings: recombinant PfPK6, Kinase-Glo ATP depletion luminescence
[7] = biological target: Protein kinase 7 (PK7), Plasmodium falciparum 3D7 (PF3D7_0213400) (UniProt Q7YTF7); test: inhibition of Plasmodium PK7 catalytic activity – biochemical, TCAMS antimalarial set, Kinase-Glo luminescence (AID 1159587); settings: recombinant PfPK7, Kinase-Glo ATP depletion luminescence
[8] = biological target: Calcium-dependent protein kinase 4 (Plasmodium falciparum (isolate 3D7)) (UniProt Q8IBS5); test: PfCDPK4 kinase inhibitors, biochemical, TCAMS library (AID 1159588; cut-off not given, nearly all actives have IC50 up to about 0.91 µM); settings: recombinant PfCDPK4, Kinase-Glo ATP depletion luminescence
Sequence of Calcium-dependent protein kinase 4 (Plasmodium falciparum (isolate 3D7)) (Q8IBS5 whole entry, looked up): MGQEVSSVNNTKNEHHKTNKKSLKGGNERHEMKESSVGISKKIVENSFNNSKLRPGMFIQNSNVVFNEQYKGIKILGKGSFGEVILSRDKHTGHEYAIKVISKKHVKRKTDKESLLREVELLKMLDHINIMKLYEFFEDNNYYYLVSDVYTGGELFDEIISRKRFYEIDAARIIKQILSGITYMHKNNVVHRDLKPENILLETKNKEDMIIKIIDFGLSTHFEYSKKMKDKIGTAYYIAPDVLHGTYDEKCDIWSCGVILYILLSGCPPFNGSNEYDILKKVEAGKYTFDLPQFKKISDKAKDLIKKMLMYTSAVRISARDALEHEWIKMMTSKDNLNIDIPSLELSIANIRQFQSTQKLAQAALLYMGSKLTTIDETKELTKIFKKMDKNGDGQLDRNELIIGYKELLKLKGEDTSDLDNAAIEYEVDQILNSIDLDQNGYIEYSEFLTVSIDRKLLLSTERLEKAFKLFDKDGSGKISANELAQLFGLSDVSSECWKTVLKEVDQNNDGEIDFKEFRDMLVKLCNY

Sequence of Plasmodium falciparum protein kinase 6 (PK6, PF3D7_1337100) (Q8IDW1 1-305): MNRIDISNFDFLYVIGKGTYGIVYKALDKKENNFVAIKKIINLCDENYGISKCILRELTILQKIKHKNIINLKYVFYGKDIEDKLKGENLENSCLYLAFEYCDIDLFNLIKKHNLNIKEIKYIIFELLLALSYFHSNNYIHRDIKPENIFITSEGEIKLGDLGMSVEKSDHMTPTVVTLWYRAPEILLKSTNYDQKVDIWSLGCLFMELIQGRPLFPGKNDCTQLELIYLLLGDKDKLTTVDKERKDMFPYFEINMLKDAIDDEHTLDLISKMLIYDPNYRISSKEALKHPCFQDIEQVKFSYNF
Sequence of Protein kinase 7 (PK7), Plasmodium falciparum 3D7 (PF3D7_0213400) (Q7YTF7 1-343): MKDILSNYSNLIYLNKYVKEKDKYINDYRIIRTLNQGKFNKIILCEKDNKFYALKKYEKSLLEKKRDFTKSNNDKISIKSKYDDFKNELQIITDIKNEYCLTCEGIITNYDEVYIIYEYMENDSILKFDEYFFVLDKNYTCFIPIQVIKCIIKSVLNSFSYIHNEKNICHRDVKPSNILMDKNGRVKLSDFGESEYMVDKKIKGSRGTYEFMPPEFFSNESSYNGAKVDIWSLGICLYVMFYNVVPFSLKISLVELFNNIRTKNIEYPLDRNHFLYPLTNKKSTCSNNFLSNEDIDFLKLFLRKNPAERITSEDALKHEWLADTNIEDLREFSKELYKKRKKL
Sequence of L-lactate dehydrogenase (Plasmodium falciparum (isolate CDC / Honduras)) (Q27743 whole entry, looked up): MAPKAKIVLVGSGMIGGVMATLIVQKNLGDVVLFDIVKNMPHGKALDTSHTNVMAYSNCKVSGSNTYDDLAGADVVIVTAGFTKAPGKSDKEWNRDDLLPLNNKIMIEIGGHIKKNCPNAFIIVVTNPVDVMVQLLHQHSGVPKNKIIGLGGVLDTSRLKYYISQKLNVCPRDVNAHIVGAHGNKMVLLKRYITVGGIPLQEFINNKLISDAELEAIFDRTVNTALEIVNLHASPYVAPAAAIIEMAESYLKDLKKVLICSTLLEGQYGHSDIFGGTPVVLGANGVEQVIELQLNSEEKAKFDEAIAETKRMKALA
Sequence of Calcium-dependent protein kinase 1 (Plasmodium falciparum (isolate 3D7)) (P62344 whole entry, looked up): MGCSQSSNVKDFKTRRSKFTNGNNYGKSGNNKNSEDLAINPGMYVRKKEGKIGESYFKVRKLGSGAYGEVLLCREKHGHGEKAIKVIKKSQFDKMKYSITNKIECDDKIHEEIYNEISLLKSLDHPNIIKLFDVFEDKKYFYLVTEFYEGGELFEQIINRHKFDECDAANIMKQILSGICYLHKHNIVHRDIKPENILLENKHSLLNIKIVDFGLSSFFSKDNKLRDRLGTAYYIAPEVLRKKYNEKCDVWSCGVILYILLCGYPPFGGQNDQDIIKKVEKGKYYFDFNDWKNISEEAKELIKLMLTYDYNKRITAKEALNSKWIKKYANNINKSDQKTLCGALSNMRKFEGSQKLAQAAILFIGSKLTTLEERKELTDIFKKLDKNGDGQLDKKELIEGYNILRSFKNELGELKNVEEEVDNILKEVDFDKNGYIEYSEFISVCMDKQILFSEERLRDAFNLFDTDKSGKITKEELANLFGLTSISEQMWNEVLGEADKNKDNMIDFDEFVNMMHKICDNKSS

NC1=NC2(CCCCC2)N(OCCCCCCN2C(=O)c3ccccc3C2=O)C(N)=N1
inactive: growth inhibition [1] 16% | inhibition [2] 20% | inhibition [3] 1% | outcome [5] | outcome [6] | outcome [7] | outcome [8]
active: growth inhibition [4] 98%

O=C(Nc1ccc(-c2csc3nccn23)cc1)c1ccc(Cl)cc1
inactive: inhibition [3] -5% | outcome [5] | outcome [6] | outcome [7] | outcome [8]
active: growth inhibition [1] 50% | inhibition [2] 54% | growth inhibition [4] 100%

CC(C)c1ccc2oc(-c3ccc(NC(=O)c4ccc([N+](=O)[O-])o4)cc3)nc2c1
inactive: inhibition [3] 6% | outcome [5] | outcome [6] | outcome [7] | outcome [8]
active: growth inhibition [1] 95% | inhibition [2] 99% | growth inhibition [4] 100%

CCCCCCCN1CCC(CCNc2ccnc3ccc(OC)cc23)CC1
active: growth inhibition [1] 86% | growth inhibition [4] 84%
inactive: inhibition [2] 5% | inhibition [3] -2% | outcome [5] | outcome [6] | outcome [7] | outcome [8]

Cc1cccc2[nH]c(-c3ccc(-c4cccc(NC(=O)Nc5cccc(C#N)c5)c4)cc3)nc12
active: growth inhibition [1] 86% | growth inhibition [4] 102%
inactive: inhibition [2] 25% | inhibition [3] 7% | outcome [5] | outcome [6] | outcome [7] | outcome [8]

COc1ccc(S(=O)(=O)N(c2cc(Br)cc3c2OCC3)S(=O)(=O)c2ccc(OC)c(N3CCN(C)CC3)c2)cc1N1CCN(C)CC1
active: growth inhibition [1] 98% | inhibition [2] 67% | growth inhibition [4] 81%
inactive: inhibition [3] -8% | outcome [5] | outcome [6] | outcome [7] | outcome [8]

N#Cc1ccc(C(=O)NC2CCN(CCCCCNC(=O)/C=C/c3ccc(Cl)c(Cl)c3)CC2)cc1
inactive: growth inhibition [1] 1% | inhibition [2] 13% | inhibition [3] -4% | outcome [5] | outcome [6] | outcome [7] | outcome [8]
active: growth inhibition [4] 98%

CN(C)Cc1ccc(-c2cccc(NC(=O)c3cccc(Cl)c3)c2)cc1
active: growth inhibition [4] 96%
inactive: growth inhibition [1] 12% | inhibition [2] 18% | inhibition [3] -6% | outcome [5] | outcome [6] | outcome [7] | outcome [8]

COc1cccc(C=NNc2cc(C)nc3ccccc23)c1
active: growth inhibition [4] 101%
inactive: growth inhibition [1] 46% | inhibition [2] 16% | inhibition [3] -8% | outcome [5] | outcome [6] | outcome [7] | outcome [8]

Cc1cccc2[nH]c(-c3ccc(-c4ccc(CNCC5CCCO5)cc4)s3)nc12 (stereo not given)
active: growth inhibition [1] 96% | growth inhibition [4] 100%
inactive: inhibition [2] 11% | inhibition [3] -5% | outcome [5] | outcome [6] | outcome [7] | outcome [8]

N[C@@H](COc1cccc2c(-c3ccncc3)c(-c3cccc(NC(=O)Nc4ccccc4)c3)nn12)c1ccccc1
active: growth inhibition [1] 71% | growth inhibition [4] 101%
inactive: inhibition [2] 9% | inhibition [3] 2% | outcome [5] | outcome [6] | outcome [7] | outcome [8]

FC(F)(F)c1ccc(NC(=S)N2CCC(CCN3CCC(c4c[nH]c5ccccc45)CC3)CC2)cc1
active: growth inhibition [4] 98%
inactive: growth inhibition [1] 37% | inhibition [2] 44% | inhibition [3] 0% | outcome [5] | outcome [6] | outcome [7] | outcome [8]

CCCC1CCNC(C(O)c2ccnc3ccc(OC)cc23)C1 (stereo not given)
inactive: inhibition [2] -15% | inhibition [3] -3% | outcome [5] | outcome [6] | outcome [7] | outcome [8]
active: growth inhibition [1] 78% | growth inhibition [4] 98%

Cc1cc(NC2CCCC2)nc(Nc2ccccc2C)n1
active: growth inhibition [4] 88%
inactive: growth inhibition [1] 20% | inhibition [2] -2% | inhibition [3] 2% | outcome [5] | outcome [6] | outcome [7] | outcome [8]

CCCCCCN1CCC(NCc2cccc([N+](=O)[O-])c2)CC1
active: growth inhibition [4] 100%
inactive: growth inhibition [1] 16% | inhibition [2] -2% | inhibition [3] 0% | outcome [5] | outcome [6] | outcome [7] | outcome [8]

CC(C)c1cn2c3c(cc(C(=O)N[C@@H](Cc4ccccc4)[C@H](O)CNC4CCCCC4)cc13)N(C)S(=O)(=O)CC2
inactive: inhibition [2] 9% | inhibition [3] 0% | outcome [5] | outcome [6] | outcome [7] | outcome [8]
active: growth inhibition [1] 99% | growth inhibition [4] 98%

O=C(NC1CCCC1)c1ccc(N2CCC(NCc3cc4cc(Cl)ccc4[nH]3)CC2)cc1
active: growth inhibition [4] 91%
inactive: growth inhibition [1] -10% | inhibition [2] 21% | inhibition [3] -2% | outcome [5] | outcome [6] | outcome [7] | outcome [8]

Oc1ccc(CCNc2nc(NCc3ccccc3-c3ccc(C(F)(F)F)cc3)nc(N3CCCNCC3)n2)cc1
inactive: growth inhibition [1] 2% | inhibition [2] 12% | inhibition [3] 0% | outcome [5] | outcome [6] | outcome [7] | outcome [8]
active: growth inhibition [4] 95%

Clc1ccc(Sc2cncnc2N2CCOCC2)cc1
active: inhibition [2] 66% | growth inhibition [4] 95%
inactive: growth inhibition [1] -6% | inhibition [3] -2% | outcome [5] | outcome [6] | outcome [7] | outcome [8]

O=S(=O)(Nc1cc2c(cc1OCc1ccccc1)CCN(C1CCC1)CC2)c1ccc(-c2ccc(Cl)cc2)cc1
inactive: growth inhibition [1] 12% | inhibition [2] 18% | inhibition [3] 0% | outcome [5] | outcome [6] | outcome [7] | outcome [8]
active: growth inhibition [4] 92%

OCCCCCCN=Cc1[nH]c(=S)sc1O
active: growth inhibition [4] 91%
inactive: growth inhibition [1] 1% | inhibition [2] 7% | inhibition [3] 4% | outcome [5] | outcome [6] | outcome [7] | outcome [8]

COc1ccc2nccc(N(C)CC3(O)CCN(CCc4ccc5c(c4)NC(=O)CS5)CC3)c2n1
active: growth inhibition [1] 67% | growth inhibition [4] 91%
inactive: inhibition [2] 10% | inhibition [3] 1% | outcome [5] | outcome [6] | outcome [7] | outcome [8]

Cc1nc(-c2nc(N3CCC(C(N)=O)CC3)ncc2-c2ccsc2)sc1C
active: growth inhibition [4] 93%
inactive: growth inhibition [1] 33% | inhibition [2] -8% | inhibition [3] -11% | outcome [5] | outcome [6] | outcome [7] | outcome [8]

O=C(Nc1ccc(Cl)c(Cl)c1)Nc1ccc2c(c1)CCNCC2
inactive: growth inhibition [1] 37% | inhibition [2] 13% | inhibition [3] -1% | outcome [5] | outcome [6] | outcome [7] | outcome [8]
active: growth inhibition [4] 86%

CC1=C(C(=O)OC(C)C)C(c2ccccc2Cl)C2=C(CC(c3ccccc3)CC2=O)N1 (stereo not given)
active: growth inhibition [1] 84% | growth inhibition [4] 93%
inactive: inhibition [2] 15% | inhibition [3] 1% | outcome [5] | outcome [6] | outcome [7] | outcome [8]

Cc1cccc2[nH]c(-c3ccc(-c4cccc(NC(=O)NCc5cccc(F)c5)c4)s3)nc12
active: growth inhibition [4] 88%
inactive: growth inhibition [1] 8% | inhibition [2] 24% | inhibition [3] -2% | outcome [5] | outcome [6] | outcome [7] | outcome [8]

NC1=NC(c2ccccc2)(c2ccccc2)C(=O)N1CCOc1ccccc1
active: growth inhibition [1] 57% | growth inhibition [4] 90%
inactive: inhibition [2] 42% | inhibition [3] 0% | outcome [5] | outcome [6] | outcome [7] | outcome [8]

O=C(Nc1cn(-c2ccc(OCc3cccc(F)c3)c(Cl)c2)c2ncncc12)c1ccncc1
inactive: inhibition [2] 13% | inhibition [3] 0% | outcome [5] | outcome [6] | outcome [7] | outcome [8]
active: growth inhibition [1] 81% | growth inhibition [4] 100%

Oc1ccc(-c2cc(-c3ccc(O)cc3)nc(-c3ccccc3)n2)cc1
inactive: inhibition [2] 0% | inhibition [3] -1% | outcome [5] | outcome [6] | outcome [7] | outcome [8]
active: growth inhibition [1] 97% | growth inhibition [4] 96%

COc1ccc2ncc(F)c(NC(=O)C3CCC(NCc4cc5cc(F)cc(F)c5[nH]4)CC3)c2n1 (stereo not given)
inactive: growth inhibition [1] 15% | inhibition [2] 18% | inhibition [3] 2% | outcome [5] | outcome [6] | outcome [7] | outcome [8]
active: growth inhibition [4] 95%

O=C(Nc1cccc(CN2CCCN(CC3CCCCC3)CC2)c1)c1cc2ccccc2s1
active: growth inhibition [4] 96%
inactive: growth inhibition [1] 15% | inhibition [2] 29% | inhibition [3] 0% | outcome [5] | outcome [6] | outcome [7] | outcome [8]

CCOC(=O)c1cc(Cl)ccc1OCCCON1C(N)=NC(N)=NC1(C)C
inactive: inhibition [3] 3% | outcome [5] | outcome [6] | outcome [7] | outcome [8]
active: growth inhibition [1] 95% | inhibition [2] 69% | growth inhibition [4] 94%

NCC1CCCN1Cc1ccc(-c2ccc(-c3nc4ccccc4[nH]3)s2)cc1 (stereo not given)
inactive: inhibition [2] 17% | inhibition [3] -6% | outcome [5] | outcome [6] | outcome [7] | outcome [8]
active: growth inhibition [1] 97% | growth inhibition [4] 98%

CN1CCN(c2cc3c(cc2Cl)CCN3C(=O)Cc2ccc(Cl)c(NC(=O)Nc3cccc([N+](=O)[O-])c3)c2)CC1
inactive: inhibition [2] -1% | inhibition [3] -7% | outcome [5] | outcome [6] | outcome [7] | outcome [8]
active: growth inhibition [1] 51% | growth inhibition [4] 99%

Cc1ccc([C@@H]2CC(=O)CC(c3ccccn3)[C@H]2[N+](=O)[O-])cc1 (stereo not given in full)
inactive: growth inhibition [1] 2% | inhibition [2] 5% | inhibition [3] -1% | outcome [5] | outcome [6] | outcome [7] | outcome [8]
active: growth inhibition [4] 97%

O=C(/C=C/c1ccc(Cl)c(Cl)c1)NCCCCCN1CCC(NC(=O)Nc2ccc(Br)cc2)CC1
inactive: growth inhibition [1] 7% | inhibition [2] 36% | inhibition [3] -3% | outcome [5] | outcome [6] | outcome [7] | outcome [8]
active: growth inhibition [4] 101%

CC(CCCCC(=O)Nc1ccc(CC(C)NCCc2cccc(Cl)c2)cc1)NCCc1cccc(Cl)c1 (stereo not given)
inactive: growth inhibition [1] -1% | inhibition [2] 28% | inhibition [3] -1% | outcome [5] | outcome [6] | outcome [7] | outcome [8]
active: growth inhibition [4] 91%

OCCN1CCN(Cc2cccc(-c3ccc(-c4nc5ccc(C(F)(F)F)cc5[nH]4)cc3)c2)CC1
active: growth inhibition [1] 85% | growth inhibition [4] 102%
inactive: inhibition [2] 19% | inhibition [3] -2% | outcome [5] | outcome [6] | outcome [7] | outcome [8]

CC1(C)N=C(N)N=C(N)N1OCCCOc1cc(Cl)cc(Cl)c1
inactive: inhibition [3] 0% | outcome [5] | outcome [6] | outcome [7] | outcome [8]
active: growth inhibition [1] 97% | inhibition [2] 62% | growth inhibition [4] 95%

Nc1ncc(-c2ccc(F)cc2)cc1-c1nc2ccc(Cl)cc2[nH]1
inactive: growth inhibition [1] 44% | inhibition [2] 45% | inhibition [3] 0% | outcome [5] | outcome [6] | outcome [7] | outcome [8]
active: growth inhibition [4] 99%
